Laboratory results as given in PubChem BioAssay (NCI).
Compounds without any hit were thinned out: in the full panel of roughly 79,000, 15% have a hit. Active and inactive are the calls of the source. No stated cut-off is given here; in the data, active means growth inhibition above about 70%; inactive means the rest.

Assay: NCI Yeast Anticancer Drug Screen. Data for the rad50EPP+ strain (AID 151);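 further: 0% = growth of vehicle-treated control cultures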
Settings: S. cerevisiae rad50 mutant strain, hits give high values
Experimental: Growth inhibition of yeast strains with defined genetic alterations is measured as a screen for potential anti-cancer activity. Selected strains with alterations in DNA damage repair or cell cycle control were exposed to compounds and growth inhibition was measured relative to vehicle treated controls. The strain used in this assay is rad50EPP+

Measured: growth inhibition

CCOC(=O)C1N=[N+](c2ccccc2)C(=O)/C1=C\n1c(=S)[nH]c2ccc([N+](=O)[O-])cc21 (stereo not given)
inactive: at 1.2 µM 0% | at 3.7 µM 1% | at 11.0 µM 4% | at 33.0 µM 2% | at 100.0 µM 6%

O=C(O)CNC(=S)Nc1ccccc1
inactive: at 1.2 µM -86% | at 3.7 µM -35% | at 11.0 µM -74% | at 33.0 µM -40% | at 100.0 µM 56%

CCCCC/C(=C(\C#N)C(=O)OCC)c1ccccc1
inactive: at 1.2 µM 3% | at 3.7 µM 3% | at 11.0 µM 13% | at 33.0 µM 26%
active: at 100.0 µM 78%

CCC(C)(C)c1ccc(Oc2cccc(C(=O)O)c2)cc1
inactive: at 1.2 µM 8% | at 3.7 µM 18% | at 11.0 µM 25% | at 33.0 µM 42% | at 100.0 µM 56%

O=[N+]([O-])c1ccc(N/N=C/Cc2ccccc2)c([N+](=O)[O-])c1
inactive: at 1.2 µM -2% | at 3.7 µM 10% | at 11.0 µM 24% | at 33.0 µM 46% | at 100.0 µM 57%

CCCCN(CCCC)C(=O)/C=C/c1ccccc1
inactive: at 1.2 µM -7% | at 3.7 µM -20% | at 11.0 µM -2% | at 33.0 µM 14% | at 100.0 µM 33%

O=[N+]([O-])c1cc(F)c(F)cc1Sc1cc(F)c(F)cc1[N+](=O)[O-]
inactive: at 1.2 µM 30% | at 3.7 µM 68%
active: at 11.0 µM 96% | at 33.0 µM 98% | at 100.0 µM 98%

Nc1ccc(F)cc1S
inactive: at 1.2 µM -19% | at 3.7 µM -19% | at 11.0 µM -37% | at 33.0 µM 55%
active: at 100.0 µM 97%
